This is a sample that favours compounds with a hit; in the whole collection about 19% have one here.
MARV entry inh: Marburg virus entry inhibition; Marburg virus pseudotyped entry inhibition, cell reporter; Potency, µM (doses to about 37.8 µM), actives largely listed as inhibitors; hit rate 1.8% among 300,000; AID 540276; calls by dose curve; tested in HEK293 cells
LASV entry inh: Lassa virus entry inhibition | Lassa virus pseudotype entry inhibition, cell reporter | Potency, µM (series often up to 37.9 µM), usual class: inhibitors | hit rate 1.2% among 300,000; calls by dose curve; tested in HEK293 cells; further: nearly all actives have a fitted effect of over 50% in size
Pf growth 48h: P. falciparum growth inhibition at 48 hours (one generation) | P. falciparum luciferase growth in erythrocytes, 48 h | Potency, µM (doses to about 28.7 µM), hits mostly inhibitors | hit rate 5.9% among 310,000
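First compound was added to culture medium, then infected red cells at 0.1% parasitemia and 2% hematocrit (final). After incubation at 37 C under 5% CO2, luciferase detection reagent was dispensed and light output recorded.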
CHX counter: affects cycloheximide protein synthesis inhibition readout, counter-screen; cell reporter, cycloheximide protein synthesis inhibition counterscreen; max response, %; hit rate 12% among 300,000; AID 2314; in the data active means max response mostly above about 13%, no sharp cut-off; inactive means mostly below about 14%; further: read at 38.3 µM for the half of the compounds with a filed dose
Shiga toxin inh: Shiga toxin inhibition; Vero cells, Shiga toxin protein synthesis inhibition reporter; inhibition, % at 38.7 µM; hit rate 9.2% among 290,000; in the data active means inhibition mostly above about 28%, no sharp cut-off; inactive means mostly below about 43%
Pf growth 96h: P. falciparum growth inhibition at 96 hours; P. falciparum luciferase reporter growth, 96 h; Potency, µM (doses to about 28.7 µM), hits mostly inhibitors; hit rate 6.9% among 320,000
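Readout is luminescence from an integrated firefly luciferase in P. falciparum. Red cells, 2% hematocrit and 0.05% parasitemia final, were cultured with compound through two parasite generations (96 hours) at 37 C, 5% CO2.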
Hits are given with their value; . = inactive; ? = inconclusive; / = no result shown; [ ] = remark or other dose. Unless noted, the call rests on the fitted dose curve; in most records, active means well fitted inhibition curve with a large enough effect; inconclusive means small, poorly fitted or top-dose-only effect, or another doubt; inactive means no such curve, though single readings can be large or run the other way.

SMILES	MARV entry inh	LASV entry inh	Pf growth 48h	CHX counter	Shiga toxin inh	Pf growth 96h
COc1cccc(CN(C)C(=O)CN2C(=O)NC3(CCCc4ccccc43)C2=O)c1 (stereo unspecified)	.	.	?	/	/	?
COc1ccc(-c2nc(CSCC(=O)NC3CCCc4ccccc43)c(C)o2)cc1 (stereo unspecified)	?	.	/	.	.	.
N#Cc1c2n(c3c(=S)nc[nH]c13)CCCCC2	.	.	.	.	.	.
CCCCn1c(CN2CCN(c3cccc(Cl)c3)CC2)nc2c1c(=O)[nH]c(=O)n2C	1.3µM	?	?	.	.	.
COc1ccc(/C=N\NC(=O)C2COc3ccccc3O2)cc1O (stereo unspecified)	/	/	.	20	62	.
C=CCn1c(N)c(C(=O)OC(C)(C)C)c2nc3ccccc3nc21	.	.	/	.	.	/
Nc1nc(NCCCN2CCOCC2)nc(Nc2cccc(F)c2)c1[N+](=O)[O-]	?	.	.	.	.	?
COc1cccc(C(=O)Nc2ccc3c(c2)C(=O)N(CCC(=O)O)C3=O)c1	.	.	.	.	.	.
Cc1ccccc1OCc1nnc(SCC(=O)O)n1-c1cccc(Cl)c1	/	/	.	.	.	.
Cc1cc(C)nc(NC(=O)c2c(-c3c(Cl)cccc3Cl)noc2C)n1	.	?	.	.	.	.
CNC(=S)Nc1cc(OC)c(NC(=O)c2ccco2)cc1OC	.	.	.	.	.	?
COc1cccc(NC(=O)N2CCOCC2)c1	.	.	.	.	.	.
Cc1cc(C)nc(/N=C(\N)Nc2ccc(C(C)C)cc2)n1	10µM	?	?	14	.	12µM
COC(=O)C1=C(c2ccc(OC)c(OC)c2)C[C@@H]2CC[C@H]1N2C(=O)NCCOc1ccccc1	/	/	.	/	/	?
Cc1ccc(C)c(CSc2ncccc2C(=O)O)c1	.	.	.	.	.	7.4µM
O=C(NCCc1ccccc1)c1ccccc1NC(=O)C1CCCCC1C(=O)O (stereo unspecified)	/	/	.	28.5	55.6	.
CCC(C(=O)Nc1ccccc1)n1nc(-c2cc(C)ccc2C)ccc1=O (stereo unspecified)	?	.	/	/	/	/
CC(C)CCNC(=O)c1c(N)n(Cc2ccc3c(c2)OCO3)c2nc3ccccc3nc12	?	.	/	.	.	12µM
Cc1nc2nncn2c(Nc2ccccc2)c1C	?	.	/	/	/	/
Cc1cccc(NC(=S)NC(=O)C2CC2)c1	/	/	.	45	35	?
O=C(CCl)Nc1cccc2ncccc12	?	?	2.3µM	.	.	.
Cc1ccc(C(=O)NCCC(=O)NCc2cc(=O)n(C)c(=O)n2C)cc1	/	/	.	.	.	.
O=C(CCn1cccc1)NCc1ccccc1	.	.	.	.	.	8.3µM
C=CCOC(=O)C(C(C)=O)[C@@H](NC(=O)OC)c1ccc2ccccc2c1 (stereo partly specified)	.	/	/	/	/	/
COc1cc(/C=N/NC(=O)c2ccc(C)nc2)cc([N+](=O)[O-])c1O	?	.	.	.	.	.
SMILES	MARV entry inh	LASV entry inh	Pf growth 48h	CHX counter	Shiga toxin inh	Pf growth 96h
FC(F)Oc1ccc(/C=N/N2CCCCC2)c(OC(F)F)c1	/	/	.	32	79	.
Nn1c(SCC(=O)N2CCc3ccccc3C2)nnc1-c1cccs1	.	.	.	.	.	.
CCSC1=N/C(=C\c2cccnc2)C(=O)N1c1ccccc1	.	.	.	.	.	?
CCc1ccccc1NC(=O)COc1ccc2c(c1)OCO2	.	.	.	15	47	.
O=C(COc1ccc(Cl)cc1)N(Cc1ccccc1)c1nc(-c2ccccc2)cs1	?	.	1.5µM	.	.	.
Cc1csc(NC(=O)CCn2c(=O)sc3ccccc32)n1	.	.	/	.	.	.
COC(=O)c1ccc(Nc2nc(-c3ccc(C)cc3)nc3ccccc23)cc1	.	.	/	/	/	/
O=C(Cn1cc([N+](=O)[O-])nc1[N+](=O)[O-])N1CCN(c2ccccc2)CC1	.	.	0.738µM	.	.	.
Cc1ccc(C)c(OCc2cc(C(=O)N(C)Cc3nccs3)no2)c1	.	.	.	23	52	?
Cc1ccc(-c2nnc(-c3ccc4ccccc4c3)o2)cc1	?	.	/	/	/	/
COc1ccc(C(=O)CN2C(=O)NC3(CCCc4ccccc43)C2=O)cc1 (stereo unspecified)	.	.	?	/	/	10.4µM

High-throughput results from PubChem.
